SRC1 inh: inhibits human SRC1 coactivator | 0.12% of 360,000 active | Q15788 | AID 588354 | HEK293 GAL4-SRC1 luciferase reporter, luminescence | inhibition, % at 3.6 µM;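 active = inhibition above the campaign mean plus 3 SD, with each screening campaign given its own cutoff, cut at about 60% in these data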;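 also: 0% = DMSO treated cells and 100% = gossypol at 36 µM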
LRH-1 inv ag: inverse agonists of human LRH-1 (NR5A2). O00482. HEK293T StAR-luciferase reporter, LRH-1 transfected, 24 h. inhibition, % at 3.6 µM. 0.13% of 360,000 active;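 active = inhibition above the mean inhibition of all tested compounds plus 3 SD, cut at about 73% in these data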;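 also: 0% = DMSO wells and 100% = reporter-only cells lacking LRH-1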
Target sequence (O00482 whole entry, looked up): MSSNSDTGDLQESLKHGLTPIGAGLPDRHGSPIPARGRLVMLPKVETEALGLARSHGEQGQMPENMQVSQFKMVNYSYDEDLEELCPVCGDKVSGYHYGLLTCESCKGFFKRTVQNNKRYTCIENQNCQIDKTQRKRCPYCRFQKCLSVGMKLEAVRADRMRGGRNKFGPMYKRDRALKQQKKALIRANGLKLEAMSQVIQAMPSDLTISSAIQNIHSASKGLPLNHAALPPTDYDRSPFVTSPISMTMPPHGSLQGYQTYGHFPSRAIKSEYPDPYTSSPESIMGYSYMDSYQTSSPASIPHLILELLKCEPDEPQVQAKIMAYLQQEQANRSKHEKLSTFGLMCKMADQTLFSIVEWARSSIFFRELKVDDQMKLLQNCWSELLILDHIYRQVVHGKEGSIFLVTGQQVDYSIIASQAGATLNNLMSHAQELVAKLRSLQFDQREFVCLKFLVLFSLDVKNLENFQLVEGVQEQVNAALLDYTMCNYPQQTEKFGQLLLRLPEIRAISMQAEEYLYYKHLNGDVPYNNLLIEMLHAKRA
EBV LMP1 NFkB: Epstein-Barr LMP1 NF-kappaB reporter inhibition. LMP1-induced NF-kappaB luciferase reporter cells, luminescence. inhibition, % at 12.5 µM. 0.69% of 350,000 active; in the data active = inhibition above about 41%; inconclusive = no clear call, values can overlap the other calls;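 also: 0% = neutral control wells and 100% = reference inhibitor control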
SRC2 inh: human SRC2 (NCOA2) inhibition; HEK293 GAL4-SRC2 luciferase reporter, luminescence; inhibition, % at 9 µM; 0.17% of 370,000 active;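 active = inhibition above the mean inhibition of all tested compounds plus 3 SD, set per campaign, cut at about 52% in these data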;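 also: 0% = DMSO treated cells and 100% = cells given Gossypol at 36 µM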
Shn3 3UTR inh: reduces Shn3 3'UTR luciferase signal in osteoblasts; inhibition, % at 12.5 µM; 0.52% of 360,000 active; Clone20 osteoblast Shn3 3'UTR firefly luciferase, 24 h;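 active = mean inhibition of at least 75% with every replicate also reaching 75%; inconclusive = mean inhibition at least 75% but some replicate below; inactive = mean inhibition below 75%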;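 also: 0% = median of neutral control wells and 100% = pilot-screen positive control compound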
NCOA3 inh: human NCOA3 inhibition | Q9Y6Q9 | HEK293 GAL4-SRC3 luciferase reporter, luminescence | inhibition, % at 3.6 µM | 0.17% of 360,000 active | AID 588352;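 active = inhibition above a per-campaign cutoff, the mean of all compounds plus 3 SD, cut at about 60% in these data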;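 also: 0% = DMSO-treated cells and 100% = gossypol-treated cells at 36 µM; higher means less SRC3-driven luciferase light from the GAL4 reporter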
Starred values were filed as active, the others as inactive; ? = inconclusive; . = no result shown; ! = repeats disagree. An excerpt weighted towards active compounds, which were near 1.2% of everything screened.

SMILES	SRC1 inh	LRH-1 inv ag	EBV LMP1 NFkB	SRC2 inh	Shn3 3UTR inh	NCOA3 inh
Cc1cccc(C)c1NC(=O)CN(C)C(=O)c1ccc(-c2cccc(C(F)(F)F)c2)o1	-12	-3	55*	15	36	-4
COc1ccc(-c2cc(-c3nnc(SCC(=O)Nc4ccc(OCc5ccccc5)cc4)n3N)[nH]n2)cc1	.	.	.	4	.	.
COC(=O)c1cc(=O)n(CCc2ccc(OC)cc2)c(=Nc2ccc(F)c(Cl)c2)s1	7	13	-13	5	9	-2
COc1ccc(CCNC(=O)CSC(=O)c2ccccc2)cc1OC	2	14	43*	-14	-12	2
CC(C)(C)OC(=O)N1CCC2CCN(S(C)(=O)=O)CC21 (stereo unspecified)	.	.	.	-1	.	.
C[C@@H](CO)N(Cc1cn(Cc2ccccc2)nn1)S(=O)(=O)c1ccc(F)cc1Br	.	.	.	17	.	.
C/C(=N\Nc1nc2ccccc2[nH]1)c1ccccn1	75*	84*	93*	-59	81	79*
CC(C)Cn1c(-c2cccc(S(=O)(=O)N3CCOCC3)c2)n[nH]c1=S	-7	2	71*	-8	7	-2
O=C(O)[C@@H]1[C@H]2C[C@H]3c4[nH]c5ccccc5c4CCN3C[C@@H]2CC[C@@H]1O	-33	-7	65*	-3	-3	5
OCCN1CCN(CC/C=C2/c3ccccc3Sc3ccc(Cl)cc32)CC1	14	-5	80*	12	-13	5
COc1ccc(C(=O)NCC2CCN(C(=O)C(=O)c3cc4ccccc4o3)CC2)cc1	.	.	.	2	.	.
O=C(Nc1cccc(F)c1)c1cc(S(=O)(=O)NCCC2=CCCCC2)ccc1F	10	23	23	28	89*	26
CC(=O)CC[C@H]1CC[C@]2(CCCN(S(=O)(=O)C3CCCCC3)C2)O1	.	.	.	-27	.	.
Nc1cc2c3c(cccc3c1)C(=O)N(CCN1CCCC1)C2=O	54	46	-13	-148	6	60
COc1cccc(CNC(=O)Cn2c(-c3ccccc3)cc(C(C)=O)c2C)c1	.	.	.	5	.	.
O=C(c1ccccc1)N1CCC2CCN(S(=O)(=O)c3ccccc3)CC21 (stereo unspecified)	.	.	.	8	.	.
O=C1C(Cl)=C(N2CCN(c3ccccc3[N+](=O)[O-])CC2)C(=O)c2ccccc21	-20	4	-22	3	96*	-11
Oc1c(CN2CCCCC2)cc(COCc2ccccc2)c2cccnc12	16	14	79*	-3	92*	41
CC1CCN(C2=NC(=O)/C(=C/c3cccc(O)c3)S2)CC1	-20	-20	-3	-36	-18	-16
O=C(c1nnsc1S(=O)c1ccc(Cl)cc1)N1CCOCC1 (stereo unspecified)	34	-20	23	-11	94*	21
O=C(O)CC1S/C(=N\N=C2CCCCCC2)N(c2ccccc2)C1=O (stereo unspecified)	28	21	-4	4	5	32
Cc1sc2ncnc(N3CCN(CCOc4ccc(Cl)cc4)CC3)c2c1C	23	28	38	16	85*	-7
O=[N+]([O-])c1ccc(N/N=C/c2sc(N3CCOCC3)nc2-c2ccccc2)c(S(=O)(=O)Nc2ccc(Cl)cc2)c1	-9	1	55*	-13	91*	5
O=C(NCc1ccccc1)[C@H]1CCCN1C(=O)[C@H]1CCCN1C(=O)c1ccccc1C(F)(F)F	.	.	.	8	.	.
C[C@@H]1CC=C[C@H]2[C@H]1C(=O)N(Cc1ccccc1)[C@H]2c1cccc([N+](=O)[O-])c1	-9	-6	-5	13	87*	-33
SMILES	SRC1 inh	LRH-1 inv ag	EBV LMP1 NFkB	SRC2 inh	Shn3 3UTR inh	NCOA3 inh
CC(C)(C)S(=O)(=O)N1Cc2cc(CO)ccc2[C@@H]1CCO	.	.	.	11	.	.
Cc1cc(C)n(-c2ccc3cccc(NS(C)(=O)=O)c3n2)n1	-12	17	-6	-17	90*	5
CC(=O)OCC1OC(Nc2cccc(C)c2)C(OC(C)=O)C(OC(C)=O)C1OC(C)=O (stereo unspecified)	-48	-10	53*	-9	-15	15
CC(C)(C)c1ccc(-c2noc(CCC(=O)NCc3ccco3)n2)cc1	3	37	-10	63*	19	15
Oc1c(C(Nc2nccs2)c2ccc(C(F)(F)F)cc2)ccc2cccnc12 (stereo unspecified)	16	26	73*	6	78	25
COc1ccc2cc3c(N)nn(C(=O)Cc4c[nH]c5ccccc45)c3nc2c1	79*	55	75*	56*	23	51
Cc1cc(=O)[nH]c2c1c(C)nn2C1CCCCC1	-9	11	-7	-14	15	18
CC1CCN(C(=O)/C(=C\c2cccs2)NC(=O)c2ccccc2)CC1	-26	22	53*	6	63	4
C=CCN1C(=O)[C@H](CC(=O)N2CCN(C(=O)c3ccco3)CC2)[C@@]2(C(=O)OCC)CCCC=C12	.	.	.	28	.	.
COc1ccc(C(=O)CSc2nnc(-c3n[nH]c4c3CCC4)n2N)cc1OC	.	.	.	-145	.	.
COC(=O)[C@]12C[C@H](CC(=O)NCCCN3CCCC3=O)C(=O)N(Cc3ccc4c(c3)OCO4)C1=C[C@H](C(C)(C)C)O[C@@H]2C	.	.	.	3	.	.
CCOc1cc(CNCCO)cc(Br)c1OCc1ccccc1Cl	2	13	6	24	53	14
CCCS(=O)(=O)N1CCCC(C(=O)NC2CCCC(C)C2C)C1 (stereo unspecified)	-5	9	60*	-4	9	-7
CC(NCc1ccco1)C(=O)N1CCOCC1 (stereo unspecified)	.	.	.	-11	.	.
COc1cccc(Cn2c(NCc3ccco3)nc3c2c(=O)n(C)c(=O)n3C)c1	.	.	.	22	.	.
Cc1ccc(S(=O)(=O)N2CCC[C@H]2C(=O)Nc2ccccc2C)cc1	11	-11	70*	-25	9	18
CCCCCCCC/C=C\CCCCCCCC(=O)NCCc1ccc(O)c(O)c1	60	78*	-75	48	91*	62*
Oc1ccc(N=Nc2ccccc2C(F)(F)F)c2cccnc12	-22	12	72*	6	90*	-41
COC(=O)[C@]12C[C@H](CC(=O)NCCC(C)C)C(=O)N(Cc3ccc4c(c3)OCO4)C1=C[C@H](COCc1ccccc1)O[C@@H]2C	.	.	.	-11	.	.
Cc1[nH]n(-c2ccccc2)c(=O)c1/C=N/Nc1nncc(-c2ccccc2)n1	24	1	69*	28	75	55
CCCCC(=O)NC(c1ccc(N(C)C)cc1)c1ccc2cccnc2c1O (stereo unspecified)	46	13	34	3	93*	44
Cc1onc(-c2ccccc2)c1C(=O)Nc1cc(C(F)(F)F)ccc1N1CCOCC1	2	16	69*	-1	12	12
C#CCn1c(S(=O)(=O)Cc2ccccc2Cl)nc(-c2ccccc2)c1-c1ccccc1	6	-2	-25	-24	75	-6

From PubChem BioAssay
